Structures are written as SMILES. Results filed as inconclusive are left out. Where a call stands in place of a potency, no number is given. Calls of active or inactive are those of the source. Calls come from the whole dose curve; as a rule, active = well fitted inhibition curve with a large enough effect; inconclusive = small, poorly fitted or top-dose-only effect; inactive = flat fitted curve, though single readings scatter. Bridge positions count the residues as written; N and C are the ends. Square brackets hold non-standard residues; d marks the D form. Peptide text beside a SMILES is read from it. Orn = NCCC[CH](N)C(=O)O; Mpa = O=C(O)CCS
Potency is the fitted concentration of half-maximal effect.

The target of the assay is Glutathione peroxidase 1 (Homo sapiens) (UniProt P07203). Put plainly: Primary qHTS Assay for Inhibitors of Recombinant Selenoprotein Glutathione Peroxidase 1 (GPX1) (AID 1845191). Note: nearly all actives have a fitted effect of over 65% in size. The note with it: recombinant GPX1, GR-coupled NADPH fluorescence, 15 min; series mostly up to 48.8 µM. In outline: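 NADPH consumption tracked by fluorescence at 340/450 nm between t=0 and t=15 min, room temperature. Final mix: 10 nM GPX1, 100 nM glutathione reductase, 1 mM GSH, 0.5 mM NADPH, 0.5 mM cumene hydroperoxide, 0.01% BSA; 30 min compound–enzyme preincubation.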
Chain of Glutathione peroxidase 1 (Homo sapiens) (P07203 whole entry, looked up): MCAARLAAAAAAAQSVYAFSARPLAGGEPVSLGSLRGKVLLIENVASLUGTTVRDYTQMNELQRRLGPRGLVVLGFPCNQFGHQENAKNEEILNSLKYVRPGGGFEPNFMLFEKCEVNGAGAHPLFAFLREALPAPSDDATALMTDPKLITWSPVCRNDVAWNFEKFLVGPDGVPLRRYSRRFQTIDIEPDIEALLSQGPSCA
As for `CCc1nc2c(sc3nc4c(cc32)COC(C)(C)C4)c(=O)n1Cc1ccco1`, the Potency entry was “inactive”.
With `Cc1cc(-c2nc3ncccc3o2)ccc1NC(=O)COc1ccc(C(C)(C)C)cc1`, the Potency result was “inactive”.
The entry for `CN(C)c1ccc(C(=O)NCCCCCC(=O)NO)cc1` is “inactive”; for `C/C(=N\N=C(N)N)c1ccc(NC(=O)Nc2ccc(/C(C)=N/N=C(N)N)cc2)cc1` it is “inactive”.
`COCC1=C(C(=O)O)N2C(=O)[C@@H](NC(=O)/C(=N\OC)c3csc(N)n3)[C@H]2SC1`: the Potency was 18 µM (active).
The same measure for `NC(=O)C1(N2CCCCC2)CCN(CCCN2c3ccccc3CCc3ccccc32)CC1`: “inactive”; for `Fc1ccc(N2CCN(c3nc4ccccc4c4nc(-c5ccccc5)nn34)CC2)cc1`: “inactive”; for `CCN1CCN(C(c2ccc(C)cc2)c2sc3nc(-c4ccco4)nn3c2O)CC1` (stereo not given): “inactive”.
The figure for `O=C(N[C@H]1CCS[C@H]2CCC[C@@H](C(=O)O)N2C1=O)[C@@H](S)Cc1ccccc1` is 10.1 µM (active).
The same measure for `Cc1cc(Nc2cccc(C(F)(F)F)c2)nc2ccc(NC(=O)c3ccc(=O)[nH]c3)cc12`: “inactive”; for `CC1CCc2c(sc3nc(-c4cc5ccccc5oc4=O)nc(Cl)c23)C1` (stereo not given): “inactive”.
Consider `CC[C@H](C)C1NC(=O)[C@H](Cc2ccc(O)cc2)NC(=O)[C@@H](N)CSSC[C@@H](C(=O)N2CCC[C@H]2C(=O)N[C@@H](CC(C)C)C(=O)NCC(N)=O)NC(=O)[C@H](CC(N)=O)NC(=O)[C@H](CCC(N)=O)NC1=O` (stereo not given in full), for which the Potency result is “inactive”.
In the case of `Cc1ccc2occ(-c3cc(-c4ccc(F)cc4)nc4c3COc3ccc(F)cc3-4)c(=O)c2c1`, the Potency entry was “inactive”.
The same measure for `CC(C)(O)CNc1ncc(-c2ccnc(Nc3ccnc(Cl)c3)n2)c(CC2CC2)n1`: “inactive”; for `O=C(O)c1ccnc2cc(C(OCCCN3CCCCC3)c3ccccc3Cl)[nH]c12` (stereo not given): “inactive”; for `CC1CCc2c(cc(Br)c(F)c2Br)N1C=O` (stereo not given): “inactive”.
For the compound `CCO/N=C(\C(=O)N[C@@H]1C(=O)N2C(C(=O)O)=C(Sc3nc(-c4cc[n+](C)cc4)cs3)CS[C@H]12)c1nsc(NP(=O)(O)O)n1`, the Potency was 4.04 µM (active).
For the compound `COc1ccc(-c2c(C)nn3c4c(cnc23)C(=O)CC(c2ccc(C)cc2)C4)cc1` (stereo not given), the Potency result was “inactive”.
The same measure for `Cn1c(=O)oc2ccc(C(=O)N[C@H](C3CCNCC3)C3CC(O)C3)cc21` (stereo not given in full): “inactive”; for `C[C@]12C=CC(=O)C=C1CC[C@@H]1[C@@H]2[C@@H](O)C[C@@]2(C)[C@H]1CC[C@]2(O)C(=O)COC(=O)c1cccc(S(=O)(=O)O)c1`: “inactive”.
With `CCc1ccc(Nc2c(F)c(F)cc(F)c2F)c(CC(=O)O)c1`, the Potency result was “inactive”.
Turning to `COc1ccc(S(=O)(=O)ON=C2C=C(C)C(=O)C(C)=C2)cc1`, the Potency result was “inactive”.
On to `Nc1nc(NCc2ccccc2)c2[nH]cnc2n1`, for which the Potency entry was “inactive”.
The entry for `CN(Cc1cccc(N2CCN(C(c3ccccc3)c3ccccc3)CC2)c1)[S+](C)(=O)[O-]` is “inactive”.
The same measure for `CNCCN1CCC(OCc2ccccc2)CC1`: “inactive”; for `CCn1c(-c2nc3cc(C(=O)N4CCC[C@@H](N)C4)cc(OC)c3n2C)cc2ccccc21`: “inactive”; for `Cc1cc(Nc2cccc(Cl)c2)nc2ccc(NC(=O)Cc3cccc(C(F)(F)F)c3)cc12`: “inactive”.
Take `CC(C)N(CCCCOCC(=O)O)c1cnc(-c2ccccc2)c(-c2ccccc2)n1`: the Potency result was “inactive”.
Take `CC(=O)CCC1C(=O)N(c2ccccc2)N(c2ccccc2)C1=O`: the Potency result was “inactive”.
Take `O=c1cc(N2CCOCC2)oc2c1ccc1ccccc12`: the Potency entry was “inactive”.
On to `Cc1ccc(C(=O)/C=C/c2ccccc2)s1`, for which the Potency result was “inactive”.
Turning to `CC(C)(C)c1ccc(S(=O)(=O)Nc2ccc(-n3ccnc3)cc2)cc1`, the Potency result was “inactive”.
The same measure for `C[C@@H]1[C@H](C)CC[C@]2(C(=O)O[C@@H]3O[C@@H](CO[C@@H]4O[C@@H](CO)[C@@H](O[C@@H]5O[C@@H](C)[C@@H](O)[C@@H](O)[C@H]5O)[C@@H](O)[C@H]4O)[C@@H](O)[C@@H](O)[C@H]3O)CC[C@]3(C)C(=CC[C@H]4[C@@]5(C)C[C@@H](O)[C@@H](O)[C@](C)(CO)[C@@H]5CC[C@@]43C)[C@H]12`: “inactive”.
The entry for `O=C(O)C1CCc2cc(C3CCCCC3)c(Cl)cc21` (stereo not given) is “inactive”.
The same measure for `Clc1cccc(N2CCN(c3nc4ccccc4c4nc(-c5cccnc5)nn34)CC2)c1`: “inactive”.
In the case of `CCOc1ccc(CC2NC(=O)CCSSCC(C(=O)N3CCCC3C(=O)NC(CCCN)C(=O)NCC(N)=O)NC(=O)C(CC(N)=O)NC(=O)C(C(C)O)NC(=O)C(C(C)CC)NC2=O)cc1` (stereo not given) ([Mpa]Y(Et)ITNCP[Orn]G-NH2; disulfide 1-6; configuration not given here), the Potency entry was “inactive”.
`O=C(Cn1ncc2c1-c1ccccc1OC2)N1CCN(c2ccccc2)CC1`: the Potency result is “inactive”.
Take `Cc1ccc(-c2nc(-c3cc4cccc(OCc5cccc(C)c5)c4oc3=O)no2)cc1`: the Potency result is “inactive”.
Regarding `C/C=C(/C)C(=O)O[C@@H]1c2cc(OC)c(OC)c(OC)c2-c2c(cc3c(c2OC)OCO3)C[C@H](C)[C@]1(C)O`, the Potency entry was “inactive”.
The entry for `O=C1COc2c(CCNCCN(C(=O)CCNCCc3ccc(Cl)c(Cl)c3)C3CCCCC3)ccc(O)c2N1` is “inactive”.

(Values after PubChem BioAssay (NCATS).)
